Measurements published in the supplement of paper PMC6555819.

Legend:
Assay in all cases: PBM binding z-score (relative to random genomic background probes); higher = stronger binding; sequences stand for … in GC…GCGATTGACAGCGTAGAATGAAGG
[1] = test system: PPARg:RXRa DBDmut IVT, anti-RXR (DBD mutation: RXRa K156A/R161A, NR concentration 270 nM, RXRa partner concentration 90 nM)
Summary of the method: (§1)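 Each nuclear receptor dimer, without ligand, was incubated for 1 h on custom Agilent 4×180K protein-binding microarrays. Binding was detected with antibodies against each partner (one per run), and scanned fluorescence was regression-normalized. The binding z-scores are referenced to random human genomic background probes.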

[2] = test system: PPARg:RXRa IVT, anti-PPARg (NR concentration 270 nM, RXRa partner concentration 90 nM)
Summary of the method: as §1

[3] = test system: PPARg DBDmut:RXRa IVT, anti-PPARg (DBD mutation: PPARg1 K132A/R137A, NR concentration 270 nM, RXRa partner concentration 90 nM)
Summary of the method: as §1

[4] = test system: PPARg DBDmut IVT, anti-PPARg (DBD mutation: PPARg1 K132A/R137A, NR concentration 270 nM)
Summary of the method: as §1

[5] = test system: PPARg homodimer (NR concentration 180 nM)
Summary of the method: as §1

[6] = test system: PXR:RXRa (NR concentration 270 nM, RXRa partner concentration 90 nM)
Summary of the method: as §1

[7] = test system: PXR homodimer (NR concentration 270 nM)
Summary of the method: as §1

[8] = test system: RARa:RXR (NR concentration 270 nM, RXRa partner concentration 90 nM)
Summary of the method: as §1

[9] = test system: RARa homodimer (NR concentration 270 nM)
Summary of the method: as §1

[10] = test system: RARb:RXRa (NR concentration 270 nM, RXRa partner concentration 90 nM)
Summary of the method: as §1

[11] = test system: RARb homodimer (NR concentration 270 nM)
Summary of the method: as §1

[12] = test system: RARg:RXRa (NR concentration 270 nM, RXRa partner concentration 90 nM)
Summary of the method: as §1

[13] = test system: RARg homodimer (NR concentration 270 nM)
Summary of the method: as §1

[14] = test system: RXRa DBDmut IVT, anti-RXR (DBD mutation: RXRa K156A/R161A, NR concentration 90 nM)
Summary of the method: as §1

[15] = test system: RXRa homodimer (NR concentration 180 nM)
Summary of the method: as §1

[16] = test system: THRa:RXRa (NR concentration 90 nM, RXRa partner concentration 90 nM)
Summary of the method: as §1

[17] = test system: THRa homodimer (NR concentration 90 nM)
Summary of the method: as §1

[18] = test system: VDR:RXRa (NR concentration 270 nM, RXRa partner concentration 90 nM)
Summary of the method: as §1

[19] = test system: VDR homodimer (NR concentration 270 nM)
Summary of the method: as §1

| Sequence | PBM binding z-score [1] | PBM binding z-score [2] | PBM binding z-score [3] | PBM binding z-score [4] | PBM binding z-score [5] | PBM binding z-score [6] | PBM binding z-score [7] | PBM binding z-score [8] | PBM binding z-score [9] | PBM binding z-score [10] | PBM binding z-score [11] | PBM binding z-score [12] | PBM binding z-score [13] | PBM binding z-score [14] | PBM binding z-score [15] | PBM binding z-score [16] | PBM binding z-score [17] | PBM binding z-score [18] | PBM binding z-score [19] |
| --- | --- | --- | --- | --- | --- | --- | --- | --- | --- | --- | --- | --- | --- | --- | --- | --- | --- | --- | --- |
| CCTGCTAGGACATGGTCAGCTAATCTACAGTATG | 0.152 | -0.597 | -0.458 | -0.543 | -0.902 | -0.794 | -0.746 | -0.925 | -0.734 | 0.0895 | -0.2 | -0.204 | 0.478 | 0.385 | -0.656 | 0.568 | -0.28 | -0.684 | -0.547 |
| TGAATCAGGTTAAAGATCAGGGAACGTGGCGTCG | 2.15 | 3.33 | 0.98 | 0.175 | 0.529 | 0.343 | -0.173 | 1.17 | 0.262 | 0.993 | -7.29e-05 | 0.805 | 0.611 | -0.0911 | 1.71 | 1.04 | -0.365 | 0.238 | -0.0211 |
| ACAGACAAGTGATGAAGGTAACTCAGGCTATCAT | -0.565 | -0.0204 | 0.0249 | -0.152 | -0.0362 | -0.39 | -0.0518 | -0.0214 | 0.43 | -0.307 | 0.0016 | -0.0454 | 0.277 | -0.483 | 0.153 | 0.639 | -0.0791 | -0.0224 | -0.536 |
| ACTCGGAGGACAAAGGTCAGTGCTACGCCAGTGA | 0.807 | 3.58 | 1.11 | -0.05 | 3.66 | 3.7 | 0.26 | 4.7 | 1.27 | 4.5 | 4.71 | 5.37 | 4.99 | 1.36 | 4.26 | 3.38 | 0.657 | 2.82 | 1.11 |
| ACAGACAGGTGATGAAGGTATCTCAGGCTATCAT | -0.101 | 0.167 | -0.0054 | -0.542 | 0.117 | -0.369 | 0.175 | -0.241 | -0.481 | 0.0103 | 0.276 | 0.119 | 0.27 | -0.321 | 0.203 | 0.741 | -0.068 | -0.0743 | -0.586 |
| TCTACTTGGTCAAAGGTCACACACTCGAAATGCG | 3.83 | 6.58 | 2.43 | 3.34 | 4.9 | 6.09 | 1.84 | 7.73 | 4.11 | 5.29 | 5.11 | 7.2 | 6.3 | 2.19 | 8.15 | 4.24 | 2.7 | 5.28 | 2.68 |
| CAGCCTAGGTCAGGGCCAGTAGAGGAGGAACGTT | 1.54 | 1.51 | -1.47 | -0.919 | 1.22 | -0.278 | -0.736 | 0.769 | -0.574 | 3.42 | 2.31 | 2.91 | 3.9 | -0.543 | 1.35 | 1.88 | 0.411 | -0.0759 | 0.169 |
| CCTAGCAGGCCAGCGTCACTCAAGCATTTCGCTT | 0.696 | -0.171 | -1.15 | -1.61 | -0.299 | -0.806 | -0.554 | -0.721 | -0.187 | -0.122 | -0.555 | -0.553 | -0.578 | -0.0144 | -0.744 | -0.634 | -0.783 | -0.645 | -0.635 |
| GCTGCTTGGTCAACTGATGGTCAGCTAAAGCTCG | 0.408 | 0.0173 | -0.74 | -1.06 | -0.674 | -0.491 | -0.859 | -0.138 | -0.784 | 1.24 | 0.641 | 0.828 | 0.795 | 0.0652 | -0.182 | -0.283 | -0.699 | -0.687 | -1.25 |
| CAAACTAGGTCACGGAGGTCAAAGTCCGTGCGTA | 8.69 | 9.3 | 5.33 | 6.03 | 5.85 | 6.63 | 10.4 | 7.02 | 2.61 | 5.34 | 5.44 | 7.06 | 7.31 | 3.08 | 7.23 | 4.74 | 3.58 | 7.92 | 5.9 |
| CAAACTAGGTAAAGGTCAAAGTCGGTTTGTGCCA | 6.36 | 6.65 | 4.01 | 1.08 | 4.48 | 5.72 | 2.28 | 6.09 | 1.6 | 4.99 | 4.92 | 6.24 | 5.71 | 2.3 | 6.98 | 3.87 | 1.05 | 5.38 | 2.8 |
| ATCTCTAGGAAAAAGTTCAGTGAATCCCGAGGAT | -0.718 | -0.0888 | 0.814 | 0.266 | 0.423 | 0.837 | 0.888 | 0.235 | 1 | 1.78 | 1.74 | 1.01 | 1.4 | 0.393 | 0.399 | 0.0597 | -0.127 | 0.44 | 1.42 |
| GCTCGCAGGCCATTTGGGTCACTCAATGACGGGC | 1.09 | 1.56 | -1.82 | -1.26 | 0.213 | 0.621 | 0.71 | 0.492 | -0.566 | 1.72 | 1.93 | 1.23 | 1.41 | 0.0952 | 0.671 | 1.93 | 0.651 | 0.783 | 0.416 |
| CCTCCTGGGCCAAGGTCATTGATCAGTCAAAGCA | -0.293 | 1.48 | -1.33 | -1.61 | 1.55 | 3.38 | 0.83 | 3.49 | -0.129 | 3.47 | 3.38 | 3.6 | 3.13 | 0.822 | 3.1 | 3.43 | 2.34 | 2.91 | 3.08 |
| TCATATAGGTAAATGCTAGCTGAAAGTCCGATCT | 3.73 | 1.89 | 0.625 | 1.15 | 0.314 | 0.592 | 0.27 | 0.762 | 0.642 | 0.242 | -0.406 | 0.14 | 0.178 | 1.68 | 0.565 | -0.388 | -0.402 | 0.702 | 0.142 |
